The test deals with A673/TR/shEF. Briefly: cell viability (LOESS-normalised, relative to median of negative controls) (log2 ratio); higher = more viable cells (less compound effect), active = hit call of the paper (over 3 MAD below the median). As to conditions: treatment time: 72 h. Summed up: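 For three days, A673/TR/shEF Ewing sarcoma cells in 384-well plates (1,500 per well) were treated with library compounds at two or more concentrations or with DMSO controls, after doxycycline had been added or withheld 24 h beforehand to induce EWS-FLI1 shRNA knockdown. Viability was read by CellTiter-Glo luminescence on an Envision reader. The data were LOESS-corrected per plate, divided by the median of negative controls and log2-transformed.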

The mark [1] stands for this setting: 0.25 µM, library screen: screen1, EWS-FLI1 expression: high (no doxycycline).
The mark [2] stands for this setting: 0.25 µM, library screen: screen1, EWS-FLI1 expression: low (doxycycline-induced shRNA knockdown).
The mark [3] stands for this setting: 2.5 µM, library screen: screen1, EWS-FLI1 expression: high (no doxycycline).
Setting [4] is: 2.5 µM, library screen: screen1, EWS-FLI1 expression: low (doxycycline-induced shRNA knockdown).
Setting [5] is: 0.103 µM, library screen: screen3, EWS-FLI1 expression: high (no doxycycline).
The mark [6] stands for this setting: 0.103 µM, library screen: screen3, EWS-FLI1 expression: low (doxycycline-induced shRNA knockdown).
[7] abbreviates: 0.308 µM, library screen: screen3, EWS-FLI1 expression: high (no doxycycline).
Where [8] appears, read: 0.308 µM, library screen: screen3, EWS-FLI1 expression: low (doxycycline-induced shRNA knockdown).
[9] abbreviates: 0.926 µM, library screen: screen3, EWS-FLI1 expression: high (no doxycycline).
[10] abbreviates: 0.926 µM, library screen: screen3, EWS-FLI1 expression: low (doxycycline-induced shRNA knockdown).
[11] abbreviates: 2.8 µM, library screen: screen3, EWS-FLI1 expression: high (no doxycycline).
Where [12] appears, read: 2.8 µM, library screen: screen3, EWS-FLI1 expression: low (doxycycline-induced shRNA knockdown).
The mark [13] stands for this setting: 8.3 µM, library screen: screen3, EWS-FLI1 expression: high (no doxycycline).
Setting [14] is: 8.3 µM, library screen: screen3, EWS-FLI1 expression: low (doxycycline-induced shRNA knockdown).
Where [15] appears, read: 25 µM, library screen: screen3, EWS-FLI1 expression: high (no doxycycline).
The mark [16] stands for this setting: 25 µM, library screen: screen3, EWS-FLI1 expression: low (doxycycline-induced shRNA knockdown).
The mark [17] stands for this setting: 0.025 µM, library screen: screen1, EWS-FLI1 expression: high (no doxycycline).
Setting [18] is: 0.025 µM, library screen: screen1, EWS-FLI1 expression: low (doxycycline-induced shRNA knockdown).
The mark [19] stands for this setting: 25 µM, library screen: screen1, EWS-FLI1 expression: high (no doxycycline).
The mark [20] stands for this setting: 25 µM, library screen: screen1, EWS-FLI1 expression: low (doxycycline-induced shRNA knockdown).

SMILES strings stand for the structures. Hit rate of the full screen: of about 3,200 compounds, about 300 (9.4%) showed activity. This excerpt belongs to a sample that is enriched for actives.

On to `CC(C)c1c(O)c(-c2cc3c(c(C(C)C)c2O)CCC2C(C)(C)CCCC32C)cc2c1CCC1C(C)(C)CCCC21C` (stereo not given), for which the “cell viability (log2)” value reads like this: under setting [1], 0.108 (inactive); under setting [2], 0.109 (inactive); under setting [3], 0.0993 (inactive); under setting [4], 0.112 (inactive).
In the case of `COc1c(C)c2c(c(O)c1C/C=C(\C)CCC(=O)OCCN1CCOCC1)C(=O)OC2`, the “cell viability (log2)” value was 0.051 (inactive) under setting [5]; 0.0315 (inactive) under setting [6]; 0.00041 (inactive) under setting [7]; 0.00916 (inactive) under setting [8]; -0.00635 (inactive) under setting [9]; 0.0426 (inactive) under setting [10]. Also, the “cell viability (log2)” value by setting is: under setting [11], 0.0529 (inactive); under setting [12], 0.0135 (inactive); under setting [13], -0.0785 (inactive); under setting [14], 0.0651 (inactive); under setting [15], -0.48 (active); under setting [16], -0.33 (active).
Regarding `COc1c(C)c2c(c(O)c1C/C=C(\C)CCC(=O)O)C(=O)OC2`, the “cell viability (log2)” value by setting is: (0.025 µM, library screen: screen2, EWS-FLI1 expression: high (no doxycycline)) 0.0161 (inactive); (0.025 µM, library screen: screen2, EWS-FLI1 expression: low (doxycycline-induced shRNA knockdown)) 0.0434 (inactive); under setting [5], 0.108 (inactive); under setting [6], 0.173 (inactive); under setting [1], 0.047 (inactive); under setting [2], -0.0419 (inactive). Further, the “cell viability (log2)” value by setting is: (0.25 µM, library screen: screen2, EWS-FLI1 expression: high (no doxycycline)) 0.0974 (inactive); (0.25 µM, library screen: screen2, EWS-FLI1 expression: low (doxycycline-induced shRNA knockdown)) 0.108 (inactive); under setting [7], 0.00407 (inactive); under setting [8], 0.0569 (inactive); under setting [9], 0.0822 (inactive); under setting [10], 0.0245 (inactive). Moreover, the “cell viability (log2)” value is, setting by setting: under setting [3], 0.0367 (inactive); under setting [4], 0.00349 (inactive); (2.5 µM, library screen: screen2, EWS-FLI1 expression: high (no doxycycline)) 0.137 (inactive); (2.5 µM, library screen: screen2, EWS-FLI1 expression: low (doxycycline-induced shRNA knockdown)) -0.00198 (inactive); under setting [11], 0.147 (inactive); under setting [12], 0.096 (inactive). Moreover, the “cell viability (log2)” value runs as follows: under setting [13], -0.0618 (inactive); under setting [14], -0.0369 (inactive); (25 µM, library screen: screen2, EWS-FLI1 expression: high (no doxycycline)) -0.533 (active); (25 µM, library screen: screen2, EWS-FLI1 expression: low (doxycycline-induced shRNA knockdown)) -0.259 (active); under setting [15], -0.488 (active); under setting [16], -0.403 (active).
Take `COC1=C(OC)C(=O)C(C/C=C(\C)CC/C=C(\C)CC/C=C(\C)CC/C=C(\C)CC/C=C(\C)CC/C=C(\C)CC/C=C(\C)CC/C=C(\C)CC/C=C(\C)CCC=C(C)C)=C(C)C1=O`: the “cell viability (log2)” value is 0.0717 (inactive) under setting [1], 0.153 (inactive) under setting [2], 0.193 (inactive) under setting [3] and 0.233 (inactive) under setting [4].
In the same order, the values of `C(#CC12CC3CC(CC(C3)C1)C2)CN1CCOCC1` are 0.0887 (inactive), 0.0273 (inactive), 0.163 (inactive) and 0.0455 (inactive).
For `Brc1ccccc1CN1CCN(Cc2ccco2)CC1` the same measures were 0.15 (inactive), 0.0476 (inactive), 0.0744 (inactive) and 0.0303 (inactive).
In the same order, the values of `Cn1c(=O)[nH]c(=O)c2[nH]cnc21` are 0.136 (inactive), -0.0262 (inactive), 0.111 (inactive) and 0.0112 (inactive).
As for `C=C(C)C1COc2cc3oc(=O)ccc3cc2O1` (stereo not given), the “cell viability (log2)” value was 0.0489 (inactive) under setting [1], 0.0843 (inactive) under setting [2], 0.0665 (inactive) under setting [3] and 0.127 (inactive) under setting [4].
In the same order, the values of `COc1ccc2c(c1)OC[C@@H](Cc1ccc(OC)c(OC)c1)[C@H]2O` are 0.0776 (inactive), -0.01 (inactive), 0.0904 (inactive) and -0.0561 (inactive).
`C[N+]1(C)C2CC[C@H]1CC(OC(=O)C(O)c1ccccc1)C2` (stereo not given in full): the “cell viability (log2)” value was 0.0981 (inactive) under setting [1], 0.0981 (inactive) under setting [2], 0.164 (inactive) under setting [3] and -0.0226 (inactive) under setting [4].
In the case of `O=c1oc2cc3occc3cc2c2oc3cc4c(cc3c12)OCO4`, the “cell viability (log2)” value by setting is: under setting [1], 0.103 (inactive); under setting [2], -0.01 (inactive); under setting [3], 0.0469 (inactive); under setting [4], 0.0004 (inactive).
In the same order, the values of `OC[C@@H](O)C(O)[C@H](O)CO` are 0.179 (inactive), 0.0545 (inactive), 0.145 (inactive) and 0.0215 (inactive).
For `O=C(O)c1cc(O)ccc1O` the same measures were 0.00691 (inactive), 0.0897 (inactive), 0.0219 (inactive) and 0.0883 (inactive).
As for `O=C(O)c1cc(NCc2cc(O)ccc2O)ccc1O`, the “cell viability (log2)” value runs as follows: under setting [17], 0.268 (inactive); under setting [18], -0.135 (inactive); under setting [1], 0.324; under setting [2], 0.0214 (inactive); under setting [3], -0.24 (active); under setting [4], -0.0017 (inactive). Moreover, the “cell viability (log2)” value under setting [19] was -0.388 (active) and the “cell viability (log2)” value under setting [20] is 0.0315 (inactive).
In the case of `O=C(O)c1cc(N(Cc2ccccc2O)Cc2cc(O)ccc2O)ccc1O`, the “cell viability (log2)” value by setting is: under setting [17], 0.17 (inactive); under setting [18], 0.0496 (inactive); under setting [1], 0.173 (inactive); under setting [2], 0.132 (inactive); under setting [3], 0.0556 (inactive); under setting [4], 0.0297 (inactive). For the same molecule, the “cell viability (log2)” value by setting is: under setting [19], 0.0931 (inactive); under setting [20], 0.144 (inactive).
In the case of `Cc1ccncc1Nc1ncccc1C(=O)Nc1ccc(C2(C#N)CCCC2)cc1`, the “cell viability (log2)” value by setting is: under setting [5], 0.0267 (inactive); under setting [6], 0.0194 (inactive); under setting [7], 0.0111 (inactive); under setting [8], -0.0325 (inactive); under setting [9], -0.00588 (inactive); under setting [10], -0.00768 (inactive). Besides, the “cell viability (log2)” value under setting [11] is -0.00204 (inactive); the “cell viability (log2)” value under setting [12] is -0.0249 (inactive); the “cell viability (log2)” value under setting [13] was 0.00934 (inactive); the “cell viability (log2)” value under setting [14] was -0.0211 (inactive); the “cell viability (log2)” value under setting [15] was -0.0197 (inactive); the “cell viability (log2)” value under setting [16] is 0.0222 (inactive).
`Cc1ccc(NC(=O)c2ccc(CN3CCN(C)CC3)cc2)cc1Nc1nccc(-c2cccnc2)n1`: the “cell viability (log2)” value is, setting by setting: under setting [5], 0.102 (inactive); under setting [6], 0.119 (inactive); under setting [7], 0.178 (inactive); under setting [8], 0.125 (inactive); under setting [9], 0.121 (inactive); under setting [10], 0.129 (inactive). Besides, the “cell viability (log2)” value by setting is: under setting [11], 0.135 (inactive); under setting [12], 0.128 (inactive); under setting [13], 0.122 (inactive); under setting [14], 0.126 (inactive); under setting [15], -0.195 (active); under setting [16], 0.146 (inactive).
